# Reference: article PMC7819943, “Rice protein-binding microarrays: a tool to detect cis-acting elements near promoter regions in rice”
# Whole data set: some 68,000 sequences, median “fluorescence intensity (a.u.)” near 9,100, cut for the highest 2% near 16,000. Shown is part of a subset that was picked to be rich in the highest values.
# Target: OsWRKY34 (Oryza sativa, UniProt Q0JBA9 1-250)
# Test: protein-binding microarray (RPBM); PBS, 2% BSA, 51.3 ng/ul salmon testes DNA, 50 uM zinc acetate, 200 nM TF, 25 C, 1 h; high values mean tight binding
# Conditions: protein: recombinant; tags: N-terminal polyhistidine and DsRed monomer fusion (pET32a); label: CyDye5-dUTP incorporated in the synthesized complementary strand; 3' TTTTT single-stranded linker to array surface; dsDNA, one strand shown
# Procedure, shortened: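 For the binding signal, per-feature fluorescence intensity was read in arbitrary units on an Axon 4000B scanner. Before scanning, a 2% BSA-blocked custom Agilent array made double-stranded with Cy5-dUTP was washed after 1 h at 25 °C with 200 nM protein and 50 µM zinc acetate. The proteins were Ni–NTA-purified transcription factors with N-terminal polyhistidine and DsRed fusions, expressed in E. coli BL21-CodonPlus.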
# OsWRKY34, sequence (Q0JBA9 entry or part of it): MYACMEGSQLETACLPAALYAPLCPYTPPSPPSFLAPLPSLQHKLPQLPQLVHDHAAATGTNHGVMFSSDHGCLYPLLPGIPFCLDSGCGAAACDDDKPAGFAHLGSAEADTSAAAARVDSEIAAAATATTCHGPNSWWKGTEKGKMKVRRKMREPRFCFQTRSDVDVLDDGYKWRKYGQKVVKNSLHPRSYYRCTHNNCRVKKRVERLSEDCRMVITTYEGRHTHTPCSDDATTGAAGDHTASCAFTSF
row,Sequence,binding signal
1,CCCACCAGGCCACCAAACTCTCTCGGGCCGAAACGGTCAACGGAGTCACCTAGTGCAG,8380 fluorescence intensity (a.u.)
2,GGTGACGGCGGCTGTCTTCTTCGTAGGGTGCGGGGTGGCTCGGAGTCACCTAGTGCAG,8880 fluorescence intensity (a.u.)
3,TGGTGGTGGTTGTGGTTGGGTTGGTGTCTGTCTTTTGTACCGGAGTCACCTAGTGCAG,16300 fluorescence intensity (a.u.)
4,GGGTGGGCGTGATGGAGTTGGGTCGGCCGGGGTGTCCGGTCGGAGTCACCTAGTGCAG,14500 fluorescence intensity (a.u.)
5,TGTTTTCTGTTCTTTGTTGACTTTAAGTCGCTAAATTTTGCGGAGTCACCTAGTGCAG,11500 fluorescence intensity (a.u.)
6,GGAGGAGGTGGCGGCGGAGGGGTTGGTGGTGGAGGTGGTCCGGAGTCACCTAGTGCAG,20800 fluorescence intensity (a.u.)
7,ATCTTAACCGCAACAGCTTTGCATCTTTTTAGTACCTATTCGGAGTCACCTAGTGCAG,8170 fluorescence intensity (a.u.)
8,TGGGGATGTGTTGTGGTGAGCTGGAAAGTGCAAACTGGTTCGGAGTCACCTAGTGCAG,9630 fluorescence intensity (a.u.)
9,ATACATTTATTCCTTCTTAGAGTCACTACTCTTCATTGAACGGAGTCACCTAGTGCAG,8060 fluorescence intensity (a.u.)
10,TTATGGTTGTTTTCTTCGGTTCTTTGTTTTTTTAAAAAAACGGAGTCACCTAGTGCAG,11600 fluorescence intensity (a.u.)
11,AGCACCGGTGGCAGCGGCGGACCGTGGAGGGAGGGAGGGGCGGAGTCACCTAGTGCAG,9770 fluorescence intensity (a.u.)
12,TCTTGGCGCTGTCGGTGTGTGGGTGGCGTTATATTTTTTTCGGAGTCACCTAGTGCAG,9900 fluorescence intensity (a.u.)
13,CGTACGCGCCCACGCCCACTCCCACGCCTTCGCGCGCGCGCGGAGTCACCTAGTGCAG,9220 fluorescence intensity (a.u.)
14,GACTGGGAGGATGAGGGGTGGGTGGGTGTGGCTGCTTCTGCGGAGTCACCTAGTGCAG,19100 fluorescence intensity (a.u.)
15,CCGTTTCCTTTGCTGGTTGTGTTTTGTGCTTGCATTCATGCGGAGTCACCTAGTGCAG,12400 fluorescence intensity (a.u.)
16,GTGAGGACGGCCTGCGGGTGCATGCGGGCGCAACAAGTAGCGGAGTCACCTAGTGCAG,17500 fluorescence intensity (a.u.)
17,CACATGCTTATACCGTTCGTGCTGGAGTTCCTGATCGATGCGGAGTCACCTAGTGCAG,8070 fluorescence intensity (a.u.)
18,TCCGTTTCGGAATGTTTGACGCCGTTGACTTTTTATTACACGGAGTCACCTAGTGCAG,25400 fluorescence intensity (a.u.)
19,AACTTTACTTTTTCTCATAGTGTTGATTAGATATATGTTTCGGAGTCACCTAGTGCAG,10600 fluorescence intensity (a.u.)
20,CTATTATCTCCAGGGTGGGGTGGGGCCCATACGGCCAGGACGGAGTCACCTAGTGCAG,10400 fluorescence intensity (a.u.)
21,CTGCTCTAACTGAAGTGCCAGGTGACTTGCTTGGTTGGTTCGGAGTCACCTAGTGCAG,18300 fluorescence intensity (a.u.)
22,TTCTCCGCGCTGCAGTCCTCGCCACAACTCGTCGGCCGAACGGAGTCACCTAGTGCAG,11600 fluorescence intensity (a.u.)
23,TTCAGTTTTTGCTTGCAACGTTTGACCACTCGTCTTATTCCGGAGTCACCTAGTGCAG,15600 fluorescence intensity (a.u.)
24,CTACTATACGTCGATGGGGAGGGAGGGAGGGTGGCTGTAGCGGAGTCACCTAGTGCAG,26400 fluorescence intensity (a.u.)
25,CCGTTGACTTTTTAGTACATGTTTAACCGTTCGTCTTATTCGGAGTCACCTAGTGCAG,38600 fluorescence intensity (a.u.)
26,GCCTTCATCATATTCCCAGCTGGTAACTCTATCCATTGACCGGAGTCACCTAGTGCAG,16400 fluorescence intensity (a.u.)
27,GTCGAGGCGGCGGCGGCGGGGCGCGGAGTGAGGTGGGTGCCGGAGTCACCTAGTGCAG,8640 fluorescence intensity (a.u.)

row,Sequence,binding signal
1,TTTTAAAACTGCTGGGATTTTGCTTTCTGTTTCTTCAATGCGGAGTCACCTAGTGCAG,10900 fluorescence intensity (a.u.)
2,AGGAGGGGAGGCGCGGCGGAGGAGAAGAGGTGGGGATGGACGGAGTCACCTAGTGCAG,10000 fluorescence intensity (a.u.)
3,TCTCTTTTCACCCACCGCACCCATCCAACTTCTCTTCTCTCGGAGTCACCTAGTGCAG,17900 fluorescence intensity (a.u.)
4,GAAGTGAATAGTAGAGGGTTTTGATGGGTTGGGAAGAGAACGGAGTCACCTAGTGCAG,11200 fluorescence intensity (a.u.)
5,GCGGCCGGTCCGAGCGAGCGGAGAGGGAGGAGGCGGGGAGCGGAGTCACCTAGTGCAG,8360 fluorescence intensity (a.u.)
6,GTGTGTGGGTGGTGGTATATTTTTTTTCTTTCTCTTGGTTCGGAGTCACCTAGTGCAG,12800 fluorescence intensity (a.u.)
7,GAAAAAAATGTAAAAACTGTTGACTTTTAGTCAACGCCATCGGAGTCACCTAGTGCAG,16400 fluorescence intensity (a.u.)
8,GGCGAGGGGAGAAGAGAAGAGGTGGGTGAGGTGGGGTTTCCGGAGTCACCTAGTGCAG,12800 fluorescence intensity (a.u.)
9,AGCTCATCACTTCTTCTTGCATGCATGCACTACCGTCGGCCGGAGTCACCTAGTGCAG,10400 fluorescence intensity (a.u.)
10,GAGGTGGTGGAGGAGGAGGCCAGGGGTTCGTTGGCGGCGGCGGAGTCACCTAGTGCAG,8840 fluorescence intensity (a.u.)
11,CTTTGGCTTCTTGCCTACCGCGTTCTTGGTGATCGTTGGTCGGAGTCACCTAGTGCAG,8270 fluorescence intensity (a.u.)
12,GGAAGATTACCCTGTTTACCACTCACTGTACGATGATTATCGGAGTCACCTAGTGCAG,9260 fluorescence intensity (a.u.)
13,CATGTTGTTCTGTTTGATGTTGCCCACTACGGTCTTTAGTCGGAGTCACCTAGTGCAG,10900 fluorescence intensity (a.u.)
14,GCCTGGTTTTATAAGTTGTGGGATGGGTTATATCTAGTATCGGAGTCACCTAGTGCAG,28800 fluorescence intensity (a.u.)
15,CACCTGACCCATTCTTGCTTACCTTATATTTAGCATACTCCGGAGTCACCTAGTGCAG,8160 fluorescence intensity (a.u.)
16,TGGGGATGCGGGGTGGCGCGGGAGGAGGGAGAGGACGGAGCGGAGTCACCTAGTGCAG,8670 fluorescence intensity (a.u.)
17,CGGGCGGATGAGGGGCGGCGATGGGCGGGCAAGGGGCGTGCGGAGTCACCTAGTGCAG,12500 fluorescence intensity (a.u.)
18,GGACATTTGGAACTGATTACTCCTACTACTCTAGTGAAAACGGAGTCACCTAGTGCAG,8400 fluorescence intensity (a.u.)
19,CTAAATGTTTGACACCGTTGACTTTTTTAAATATGTTTGACGGAGTCACCTAGTGCAG,23300 fluorescence intensity (a.u.)
20,AACCATAAAACATGTGATTCTTTTTTTTAACCAAAACTTACGGAGTCACCTAGTGCAG,8130 fluorescence intensity (a.u.)
21,ACTCTTATTGTTCAAATGAAAATGCTAGGGGTATAACTGCCGGAGTCACCTAGTGCAG,8340 fluorescence intensity (a.u.)
22,TTGTAAGTTTGTGTGTAGGAAAGTTTTGATGTGAGGAAAACGGAGTCACCTAGTGCAG,9150 fluorescence intensity (a.u.)
23,GATCTCCATCTCCATCTCTCTCTCTCTCTCGAGCAGAGCACGGAGTCACCTAGTGCAG,8360 fluorescence intensity (a.u.)
24,AGGGACAGGGTTGGTGAAGTGGCTTCCATGCGGCGGCCACCGGAGTCACCTAGTGCAG,8150 fluorescence intensity (a.u.)
25,GTAATTAACCAGAATTCAGGTTTTGTCAGTGCCACCATCACGGAGTCACCTAGTGCAG,9850 fluorescence intensity (a.u.)
26,TTTGGGGCGCGGGTGGGTGGCTGGGTGCGCGTCGATCGTGCGGAGTCACCTAGTGCAG,10900 fluorescence intensity (a.u.)
27,CAAAACAGAAGAGCCAGGTTAGTTTAGTTGGTCATATTCACGGAGTCACCTAGTGCAG,8310 fluorescence intensity (a.u.)
